For 40 compounds, parasite growth remaining, % of DMSO control (lower = more inhibition) results are on record in PubChem BioAssay (NCATS).

The nature of this assay: qHTS profiling of the MIPE4 collection as inhibitors of Plasmodium falciparum (DD2) proliferation (AID 743345). Conditions: P. falciparum Dd2 in erythrocytes, SYBR Green DNA, 72 h; at 28.5 µM (top of the series) unless noted. The text has this:
Plasmodium falciparum is a virulent malarial parasite that kills 1-2 million people worldwide each year. Transmitted by mosquitoes, the sporozoite form of the parasite enters the blood stream to infect hepatocytes, where they become merozoites that infect red blood cells (erythrocytes). Within erythrocytes, merozoites begin a […] cycle of growth and division, after which the parasite is released to infect new red blood cells. Gametocytes, which form within erythrocytes as well, circulate in the bloodstream and are ingested by the mosquito, thereby completing the life cycle. To profile malarial isolates for differential chemical responses and to identify inhibitors of malarial growth, an assay that measures P. falciparum growth and replication within erythrocytes was employed. This assay uses a DNA binding fluorescent dye (SYBR Green) to detect parasite DNA following cell lysis. Because mature erythrocytes lack DNA, only Plasmodium-derived DNA is detected.
The SYBR Green viability assay was adapted from a method described previously (Plouffe et al., 2008). For screening 3 ul culture medium was dispensed into 1536 well black clear bottom plates (Aurora Biotechnologies) using a Multidrop Combi (Thermo Fisher Scientific Inc.), 23 nL compounds in DMSO were added by a pin tool (Kalypsys), and 5 ul of erythrocytes infected with P. falciparum (0.3% parasitemia, 2.5% hematocrit final concentration) were added. The plates were incubated at 37 C in a humidified incubator in 5% CO2 for 72 h, and 2 ul lysis buffer (20 mM Tris HCl, 10 mM EDTA, 0.16% saponin, 1.6% triton X, 10X SYBR Green I supplied as 10,000X […] by Invitrogen) was added to each well. The plates were mixed for 25 sec with gentle shaking and incubated overnight at room temperature in the dark. The following morning, fluorescence intensity at 485(14) nm excitation and 535(25) nm emission wavelengths was measured on an EnVision (Perkin Elmer) plate reader. Plate reads were normalized relative to the control inhibitor (0.29 uM artemisinin) and vehicle (DMSO) wells present on each plate and then corrected by an algorithm using vehicle-only control plates at the beginning and end of the compound plate stack.
For orientation: Quantitative high-throughput screening tests each substance at several concentrations.
Regarding `COc1ccccc1-c1cccc(-c2c(O)c3cc(C#N)c(Cl)cc3[nH]c2=O)c1`, the parasite growth remaining, % of DMSO control (lower = more inhibition) turned out to be 84.4% [at 57.5 µM].
The same measure for `Cc1ccccc1C(C(=O)NC1CCCC1)N(C(=O)Cn1cnc2ccccc21)c1cccc(F)c1` (stereo not given): 65.6%; for `c1ccc(-c2nn3c(c2-c2ccnc4cc(OCCN5CCOCC5)ccc24)CCC3)nc1`: 50.6%; for `CCCn1c(=O)c2[nH]c(C34CC5CC3C[C@@H](C5)C4)nc2n(CCC)c1=O`: 77.4%.
As for `C[C@H](NC(=O)Cc1cc(F)cc(F)c1)C(=O)N[C@@H]1C(=O)N(C)c2ccccc2-c2ccccc21`, the parasite growth remaining, % of DMSO control (lower = more inhibition) worked out at 12.1%.
As for `COc1ccc(COc2cc3oc(=O)c4cc(C(C)O)ccc4c3cc2OC)cc1` (stereo not given), the parasite growth remaining, % of DMSO control (lower = more inhibition) is 77.1%.
In the case of `O=S(=O)(N=Cc1c(O)ccc2ccccc12)c1cccs1`, the parasite growth remaining, % of DMSO control (lower = more inhibition) was 91.9%.
The same measure for `COc1ccc(-c2ccc3c(N4CCOC[C@H]4C)nc(N4CCOC[C@H]4C)nc3n2)cc1CO`: 9.32%; for `Cn1cnc([N+](=O)[O-])c1Sc1ncnc2nc[nH]c12`: 87.7%; for `CCCS(=O)(=O)Nc1ccc(F)c(C(=O)c2c[nH]c3ncc(Cl)cc23)c1F`: 77.2%.
As for `CCOc1ccc(Cc2cc([C@@H]3O[C@H](CO)[C@@H](O)[C@H](O)[C@@H]3O)ccc2Cl)cc1`, the figure is 104%.
As for `CCC(C)n1ncn(-c2ccc(N3CCN(c4ccc(OC[C@H]5CO[C@](Cn6cncn6)(c6ccc(Cl)cc6Cl)O5)cc4)CC3)cc2)c1=O` (stereo not given in full), the parasite growth remaining, % of DMSO control (lower = more inhibition) was 8.47%.
The same measure for `CS(=O)(=O)c1cccc(CNc2nc(Nc3ccc4c(c3)CCC(=O)N4)ncc2C(F)(F)F)c1`: 14.8%; for `NCCc1ccc(O)c(O)c1`: 20.2%.
The same measure for `N#Cc1ccc(C(c2ccc(C#N)cc2)n2cncn2)cc1`: 93.7%; for `O=c1[nH]c(-c2ccc(C(F)(F)F)cc2)nc2c1CSCC2`: 93.9%; for `COc1nc(-c2ccc3c(c2)OCO3)n(-c2ccc(NC(=O)CSc3ccccc3)cc2)n1`: 86.8%.
The same measure for `Oc1cccc(-c2nc(N3CCOCC3)c3oc4ncccc4c3n2)c1`: 8.08% [at 57.5 µM].
With `Cc1cnc(NC(=O)C2=C(O)c3ccccc3S(=O)(=O)N2C)s1`, the parasite growth remaining, % of DMSO control (lower = more inhibition) is 86.7%.
As to `COc1ccc(-c2ccc3c(N4CCOCC4)nc(N4C[C@@H](C)O[C@@H](C)C4)nc3n2)cc1CO`, the parasite growth remaining, % of DMSO control (lower = more inhibition) came out at 15.1%.
The same measure for `OC(CN1CCC(Cc2ccc(F)cc2)CC1)c1ccc(Cl)cc1` (stereo not given): 8.62%.
For `COc1c(Cl)cc2c([nH]c3cnccc32)c1NC(=O)c1cccnc1C`, the parasite growth remaining, % of DMSO control (lower = more inhibition) turned out to be 72.7%.
The same measure for `CC(c1cc2ccccc2s1)N(O)C(N)=O` (stereo not given): 98.2%.
As for `Nc1nc2ccc(OC(F)(F)F)cc2s1`, the figure is 7.7%; as for `CC(C)(N)C(=O)N[C@H](COCc1ccccc1)C(=O)N1CCC2(CC1)CN(S(C)(=O)=O)c1ccccc12`, 10.9%.
The same measure for `Cc1ccc(N(CC2=NCCN2)c2cccc(O)c2)cc1`: 92.8%; for `O=C1[C@H](Cc2ccc(O)cc2)N2C(=O)CCN(C(=O)NCc3ccccc3)[C@H]2CN1Cc1cccc2ccccc12`: 56%.
For `CCC(=O)N[C@H]1CC[C@H](C(=O)N(C)c2ccc(-c3nc4ccccc4o3)cc2)C1`, the parasite growth remaining, % of DMSO control (lower = more inhibition) came to 65.1%.
The same measure for `COc1cccc2cc(-c3nc(C4CCC(C(=O)O)CC4)n4ncnc(N)c34)[nH]c12` (stereo not given): 16.6%.
On to `Nc1nc2c(ncn2COCCO)c(=O)[nH]1`, for which the parasite growth remaining, % of DMSO control (lower = more inhibition) was determined as 97.6%.
As for `CCC(C)(C)C(=O)O[C@H]1C[C@@H](C)C=C2C=C[C@H](C)[C@H](CC[C@@H]3C[C@@H](O)CC(=O)O3)[C@H]21`, the figure is 42%; as for `CCCc1nn(C)c2c(=O)[nH]c(-c3cc(S(=O)(=O)N4CCN(C)CC4)ccc3OCC)nc12`, 17.2%; as for `Nc1cccc(S(=O)(=O)N2CCCN(S(=O)(=O)c3ccc4c(c3)OCCO4)CC2)c1`, 102%.
As for `CCOC(=O)N1CCC(=C2c3ccc(Cl)cc3CCc3cccnc32)CC1`, the figure is 56.2%.
As for `C[C@]12CC[C@H](O)CC1=CC[C@@H]1[C@H]2CC[C@]2(C)C(c3cccnc3)=CC[C@H]12`, the figure is 10% [at 9.64 µM]; as for `Cc1c(CCOc2ccc(C(=O)O)cc2)c2cc(Cl)ccc2n1C(c1ccccc1)c1ccccc1`, 70.3%.
In the case of `Cc1cccc(-c2nn(C(=S)Nc3ccccc3)cc2-c2ccnc3ccccc23)n1`, the parasite growth remaining, % of DMSO control (lower = more inhibition) worked out at 86.3%.
As for `CCn1cc(C(=O)O)c(=O)c2cc(F)c(N3CCNC(C)C3)c(F)c21` (stereo not given), the figure is 68.3%.
As for `COCCNCCCn1c(C(=O)CF)c(-c2ccc(C)cc2)c2c(N)ncnc21`, the figure is 85.3%; as for `Cc1cc2c(F)c(Oc3ncnn4cc(OC[C@@H](C)O)c(C)c34)ccc2[nH]1`, 93.1%.
